HT1080-NT tox – qHTS for induction of synthetic lethality in tumor cells producing 2HG: qHTS for the HT-1080-NT fibrosarcoma cell line | HT-1080-NT fibrosarcoma viability, CellTiter-Glo ATP luminescence, 48 h | Potency, µM (top dose mostly 46.1 µM), for inactives: top-dose activity, negative = less viability, most hits filed as cytotoxic | hit rate 1.6% among 360,000;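 note: NT is the 2HG producing partner of a matched IDH1 knockdown line; potency is the fitted concentration of half-maximal effect; 0% = DMSO-treated cells and -100% = media-only wells without cells; nearly all actives have a fitted effect of over 55% in size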
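Luminescent CellTiter-Glo readout after 48 hours of compound exposure at 37 degrees C defined viability of HT-1080-NT cells. Activity was normalized to DMSO wells and cell-free media wells; concentration-response curves were fitted and assigned curve classes.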
DT40 TDP1 no CPT – qHTS for Inhibitors of human tyrosyl-DNA phosphodiesterase 1 (TDP1): qHTS in cells in absence of CPT; DT40 Tdp1-/- hTDP1 cells, no CPT, ATP luminescence, 48 h; Potency, µM (titrated, usually from 46.2 µM), without a hit: at the highest dose activity change, negative = growth inhibition, hits mostly inhibitors; hit rate 15% among 420,000; AID 686978, 2013; note: potency is the fitted concentration of half-maximal effect; nearly all actives have a fitted effect of over 55% in size
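DT40 Tdp1-/-;hTDP1 cells, no CPT (DMSO vehicle only), 400 cells/well; compounds pin-transferred; ≥48 hr, 37 °C; CellTiter-Glo 30 min RT dark, luminescence read.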
HT1080 IDH1KD tx – qHTS for induction of synthetic lethality in tumor cells producing 2HG: qHTS for the HT-1080-IDH1KD cell line; HT-1080 IDH1 knockdown viability, ATP luminescence, 48 h; Potency, µM (doses to about 46.1 µM), for the others: at the highest dose activity, negative = toxicity, usual class: cytotoxic; hit rate 2% among 360,000;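 note: potency is the fitted concentration of half-maximal effect; 0% = DMSO wells and -100% = cell-free medium wells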
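CellTiter-Glo luminescence after 48 h compound exposure at 37 degrees C of IDH1-knockdown HT-1080 cells in 5% FBS RPMI. %Activity scaled between DMSO wells and cell-free media wells, with curves fitted and assigned curve classes.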
TDP1 cell CPT – qHTS for Inhibitors of human tyrosyl-DNA phosphodiesterase 1 (TDP1): qHTS in cells in presence of CPT; chicken DT40 Tdp1-/-;hTDP1 cells + 20 nM CPT, ATP luminescence, 48 h; Potency, µM (highest dose often 46.2 µM), for the others: at the top dose activity change, negative = growth inhibition, usual class: inhibitors; hit rate 12% among 420,000; AID 686979, 2013; note: potency is the fitted concentration of half-maximal effect; nearly all actives have a fitted effect of over 55% in size
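Chicken DT40 Tdp1-/- cells complemented with human TDP1, 400 cells/well, exposed to compounds plus 20 nM camptothecin for at least 48 h at 37 C; viability read as ATP content by CellTiter-Glo luminescence.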
IL1B secr inh – qHTS for Inhibitors of Inflammasome Signaling: IL-1-beta AlphaLISA Primary Screen; THP-1 LPS/ATP IL-1B secretion, AlphaLISA, 16 h; hits give low values; activity change, % at 57.5 µM; hit rate 4.7% among 360,000; AID 743279, 2014; in the data active = activity change below about -50%; inconclusive = mostly about -30% to -49%
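THP-1 cells pretreated 1 hr with compounds (up to 57.5 uM final), then stimulated with LPS (250 ng/mL final) plus ATP (1.25 mM final); secreted IL-1B measured by AlphaLISA after 16 hr, decreased signal indicating inhibition.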
uPA generation – qHTS for Inhibitors of Cell Surface uPA Generation; cell surface uPA generation assay, qHTS; Potency, µM (top dose mostly 38.3 µM), for the others: at the top dose activity change, negative = inhibition, usual class: inhibitors; hit rate 0.31% among 330,000; AID 540303, 2011; active = well fitted inhibition curve with a large enough effect; inconclusive = small, poorly fitted or top-dose-only effect; inactive = no such curve, though single readings can be large or run the other way; tested in mouse RAW 264.7 cells; note: potency is the fitted concentration of half-maximal effect; nearly all actives have a fitted effect of over 55% in size
* hit, by the source's call; ? = inconclusive; / = not tested or not shown; [ ] = dose if it differs, or a comment. In the library only some 19% were active in any assay of this set; here they are far more common. Unless noted, calls come from the whole dose curve; as a rule, active = well fitted curve in the direction sought with a large enough effect; inconclusive = small, poorly fitted or top-dose-only effect, or another doubt; inactive = no such curve, though single readings can be large; an effect the other way counts as inactive or inconclusive. Unless noted, % is set by controls: 0 for no effect and ±100 for the full control effect.

SMILES | HT1080-NT tox | DT40 TDP1 no CPT | HT1080 IDH1KD tx | TDP1 cell CPT | IL1B secr inh | uPA generation
CC(=O)CSc1nsc(SCC(C)=O)c1C#N | -7% | 18µM* | -3% | 18µM* | 8 | 3%
CCc1ccc(NC(=O)NCc2ccc3c(c2)OCO3)cc1 | 5% | 4% | -7% | -2% | -9 | -3%
O=C(OCc1ccccc1Cl)C1CC(=O)N(Cc2ccco2)C1 (stereo not drawn) | -11% | 1% | 4% | -10% | -4 | 0%
Cc1c(C(=O)N2CCCCC2c2cccnc2)sc2ncnc(NCc3cccs3)c12 (stereo not drawn) | / | ? | / | -3% | / | /
N#Cc1ccc(N/N=C/c2cn(-c3ccccc3)nc2-c2ccccc2)c([N+](=O)[O-])c1 | 7% | 8.2µM* | 14% | 3.7µM* | 11 | -2%
O=C(c1ccco1)N1N=C(c2ccc(Br)cc2)CC1c1ccco1 (stereo not drawn) | 5%[9.24 µM] | 5.2µM* | 10% | 8.2µM* | -67* | -28%
CCCCC(=O)Nc1ccc(OCc2cc(=O)n3ccc(C)cc3n2)cc1 | / | -25% | / | -25% | / | /
Cc1ccc(S(=O)(=O)N2C[C@@H]3[C@H]4CC[C@H](C4)[C@@H]3[C@@H](C)C2CC(=O)c2ccccc2)cc1 (stereo partly drawn) | ? | 23µM* | -5% | ? | -2 | 8%
CC(=O)c1ccc(NC(=O)NC2CC(=O)N(c3ccc4c(c3)OCCO4)C2)cc1 (stereo not drawn) | -26% | -7% | -26% | 6% | 12 | 2%
COc1ccc(CNCc2ccc3ccccc3c2)c(OC)c1 | -18% | 16µM* | -10% | 16µM* | -68* | -2%
COC(=O)c1ccc(CNC(=O)c2ccc3c(c2)S(=O)(=O)N=C2CCCCCN23)cc1 | -1% | 13% | 12% | 2% | 0 | 8%
CCn1c(C)c(C)c2cc(C(=O)NC3CCCCCC3)ccc21 | 12% | 21µM* | 6% | 16µM* | -9 | 0%
CN(Cc1c(C(=O)N2CCCCCCC2)nc2ccc(Cl)cn12)C1CCOC1 (stereo not drawn) | 0% | -7% | 0% | -13% | 15 | 0%
Cc1cccc(OCCSc2nnc(-c3cccs3)o2)c1 | / | ? | / | -30% | / | /
COc1ccc(C(=O)OCC(=O)c2ccc(C3CCCCC3)cc2)cc1 | -6% | 20µM* | -8% | ? | -23 | -1%
COCCNc1c(-c2cc3ccc(C)c(C)c3[nH]c2=O)nc2ccccn12 | 9% | 18µM* | 6% | ? | -59* | -12%
C[C@@H]1CN([C@H](C)CO)C(=O)c2c(c3ccccc3n2C)-c2ccccc2CO[C@H]1CN(C)C(=O)Nc1ccccc1 | -9% | ? | 0% | ? | -24 | /
O=C(Nc1ccc(F)cc1)C(CCc1ccccc1)N1CCN(c2ccncc2)CC1 (stereo not drawn) | 21µM* | 23µM* | ? | 16µM* | -27 | /
Nc1ccc(S(=O)(=O)NC2(C(F)(F)F)NC(=O)N(c3cccc(Cl)c3)C2=O)cc1 (stereo not drawn) | / | 6% | / | 13% | / | /
Cc1ccc(C(=O)NC(=S)Nc2cccc(NC(=O)c3ccccc3)c2)cc1[N+](=O)[O-] | -1% | 16µM* | 1% | ? | -7 | 3%
CCCOC(=O)c1ccccc1O | / | -24% | / | -9% | / | /
CC1(C)C(=O)Nc2ccccc2N1C(=O)COC(=O)c1cccnc1Cl | 12% | 2% | 8% | 2% | 9 | -14%
COc1ccccc1CNC(=O)C1CCN(S(=O)(=O)c2c(C)noc2/C=C/c2cccs2)CC1 | / | 18µM* | / | 18µM* | / | /
CCN(CC)S(=O)(=O)c1cccc(C(=O)NC(C(=O)Nc2nnc(C3CC3)s2)C(C)C)c1 (stereo not drawn) | -11% | ? | -4% | -5% | 0 | -7%
OCC1(Cc2cccc(Cl)c2)CCCN(Cc2sc(N3CCCC3)nc2Cl)C1 (stereo not drawn) | -5% | 18µM* | -9% | 21µM* | 8 | 4%
SMILES | HT1080-NT tox | DT40 TDP1 no CPT | HT1080 IDH1KD tx | TDP1 cell CPT | IL1B secr inh | uPA generation
C/C(=N\NC(=O)c1cc(-c2ccncc2)nc2ccccc12)c1ccc(N2CCOCC2)cc1 | 21µM* | ? | 10µM* | ? | 12 | ?
COc1ccc(Br)cc1/C=C/C(=O)c1ccc(NC(C)=O)cc1 | ? | 4.1µM* | ? | 5.8µM* | -99* | -12%
Cc1cc(C)n2nc(-c3sccc3-n3c(C)ccc3C)cc2n1 | 5% | 16µM* | -12% | 23µM* | 0 | -7%
COc1ccccc1NC(=O)NC1CCS(=O)(=O)C1 (stereo not drawn) | 0% | -4% | 16% | 20% | 14 | -1%
CN(c1cccc(F)c1)c1cc2c(c3c1ccn3C)C1CCC2O1 (stereo not drawn) | -19% | 16µM* | -22% | 16µM* | 0 | /
O=S1(=O)C=C(Sc2nc3ccccc3s2)c2ccccc21 | 2.3µM* | 0.65µM* | 2.6µM* | 0.82µM* | -66* | -10%
CC(=O)N1CCc2cc(Br)cc(S(=O)(=O)N3CCC(C)CC3)c21 | / | -20% | / | -10% | / | /
COC(=O)c1ccccc1-c1cc(C)cc2c1OC(CNC(=O)c1occc1C)C2 (stereo not drawn) | / | 12µM* | / | 16µM* | / | /
CC(C)Cc1ccc(-c2cc3nc(NCCOc4ccccc4)ccn3n2)cc1 | -17% | ? | ? | ? | -10 | /
O=Cc1cn(-c2ccccc2)nc1-c1cccc([N+](=O)[O-])c1 | 11% | ? | 8% | ? | ? | /
CCCc1ccc2ccc3ccccc3c2n1 | 15% | -23% | 9% | ? | 36 | /
COc1ccc(C(C(=O)NCc2ccccc2)n2c(=O)c(-c3ccco3)nc3ccccc32)cc1 (stereo not drawn) | ? | ? | 21µM* | ? | 0 | /
CCN(CC)S(=O)(=O)c1ccc2c(c1)c(=O)c(C(=O)N1CCN(c3cccc(C)c3)C(C)C1)cn2C (stereo not drawn) | / | ? | / | -26% | / | /
